Measurements from PubChem BioAssay (Tox21).
Inconclusive results are not listed. Entries that show only a call come without a potency. Activity calls are given as the source filed them. Calls come from the whole dose curve; as a rule, active = well fitted cell-killing curve with a large enough effect in the repeat runs; inconclusive = weak or mixed curves, or effect the other way; inactive = no such curve, though single readings can be large or run the other way.

assay: qHTS assay to identify small molecule antagonists of the glucocorticoid receptor (GR) signaling pathway - cell viability counter screen (AID 720693); details: GR-bla HeLa viability, CellTiter-Glo luminescence, 18 h, with 5 nM dexamethasone present; series mostly up to 58.5 µM; note: nearly all actives have a fitted effect of over 55% in size
Text: National Center for Advancing Translational Sciences [NCATS]
NIH Chemical Genomics Center [NCGC]
U.S. Environmental Protection Agency [EPA]
National Institutes of Environmental Health Sciences [NIEHS]
National Toxicology Program [NTP]
U.S. Food and Drug Administration [FDA]
The Glucocorticoid receptor (GR) is one of the members of the nuclear receptor family of ligand-dependent transcription factors. GR plays a critical role in carbohydrate, protein and lipid metabolisms and programmed cell death. CellSensor GR-bla HeLa cell line (Invitrogen) contains a beta-lactamase reporter gene under the control of the glucocorticoid response element stably integrated into HeLa cells, a cervical cancer cell line that expresses glucocorticoid receptor. The activation of the reporter gene under culture conditions can be detected by fluorescence intensity. This cell line has been used to screen the Tox21 10K compound library and to identify the compounds that inhibit the GR signaling. The cytotoxicity of the Tox21 compound library against the GR-bla HeLa cell line was tested in parallel by measuring the cell viability using CellTiter-Glo assay in the same wells.
Tox21 Assay Protocol Summary:
The GR-bla HeLa cells were dispensed at 1500 cells/5 ul/well in 1536-well black wall/clear bottom plates using a Multidrop Combi (ThermoFisher Scientific, Waltham, MA) dispenser. After the assay plates were incubated at a 37 C/5% CO2 incubator for 4 hours, 23 nL of compounds dissolved in DMSO, positive controls or DMSO only was transferred to the assay plate by a pintool station (Kalypsys, San Diego, CA), followed by addition of 1 uL of dexamethasone (5 nM, final concentration in the well). The plates were incubated at 37 C for 18 hours. After 1 uL of LiveBLAzerTM B/G FRET substrate was added using a Flying Reagent Dispenser (Aurora Discovery, San Diego, CA), the plates were incubated at room temperature (RT) for 2 hours, and fluorescence intensity was measured by an Envision plate reader (PerkinElmer, Shelton, CT). After measurement of bla assay, 3 ul CellTiter-Glo (Promega, Madison, WI) was added to measure the cytotoxicity and the plates were then incubated at RT for 30 min. The luminescence was measured using a ViewLux (Perkin Elmer) plate reader.
Potency is the fitted concentration of half-maximal effect.

| Structure (SMILES) | Potency |
| --- | --- |
| CN1CC[C@@]23CCCC[C@@H]2[C@@H]1Cc1ccc(O)cc13 | inactive |
| O=C(O)CCCO | inactive |
| CCNC1(c2cccs2)CCCCC1=O (stereo not given) | inactive |
| NCC[C@H](O)C(=O)N[C@@H]1C[C@H](N)[C@@H](O[C@H]2O[C@H](CN)[C@@H](O)[C@H](O)[C@H]2N)[C@H](O[C@@H]2O[C@H](CO)[C@@H](O)[C@H]2O)[C@H]1O | inactive |
| NC(=O)CN1CC(O)CC1=O (stereo not given) | inactive |
| CC(N)Cc1ccc2c(c1)OCO2 (stereo not given) | inactive |
| COC(=O)[C@H]1[C@@H](OC(=O)c2ccccc2)C[C@@H]2CC[C@H]1N2C | inactive |
| CC(=O)O[C@H]1C[C@H](O[C@H]2[C@@H](O)C[C@H](O[C@H]3[C@@H](O)C[C@H](OC4CC[C@@]5(C)[C@H](CC[C@@H]6[C@@H]5CC[C@]5(C)[C@@H](C7=CC(=O)OC7)CC[C@]65O)C4)O[C@@H]3C)O[C@@H]2C)O[C@H](C)[C@H]1O[C@@H]1O[C@H](CO)[C@@H](O)[C@H](O)[C@H]1O (stereo not given in full) | 0.756 µM (active) |
| C[C@]12CCC(=O)C[C@@H]1CC[C@@H]1[C@@H]2CC[C@@]2(C)[C@H]1CC[C@]2(C)O | inactive |
| C[C@@H](CO)NC(=O)[C@@H]1C=C2c3cccc4[nH]cc(c34)C[C@H]2N(C)C1 | inactive |
| O=C1CN=C(c2ccccc2)c2cc(Cl)ccc2N1 | inactive |
| CCC1(C)CC(=O)NC(=O)C1 | inactive |
| CC(C)NC(C)Cc1ccc(I)cc1 (stereo not given) | inactive |
| CN(C)[C@H](Cc1ccccc1)c1ccccc1 | inactive |
| [2H]C([2H])([2H])[C@H](N)Cc1ccccc1 | inactive |
| O=C(CCl)c1ccc(Oc2ccc(C(=O)CCl)cc2)cc1 | inactive |
| O=C1OC2(c3cc(Br)c(O)cc3Oc3c2cc(Br)c(O)[c]3[Hg])c2ccccc21 (stereo not given) | inactive |
| CC(C)C[C@H](CN)CC(=O)O | inactive |
| Cc1cc(C)cc(C(=O)OC2C[C@H]3CC[C@@H](C2)N3C)c1 (stereo not given in full) | inactive |
| OC[C@@H](O)[C@H]1O[C@@H]2O[C@@H](C(Cl)(Cl)Cl)O[C@@H]2[C@H]1O | inactive |

| Structure (SMILES) | Potency |
| --- | --- |
| CCCCC[C@@H](O)C1C(=O)OC(C)[C@H](O)/C=C/C=C/C=C/C=C/C=C(\C)C(O)C(O)C(O)C[C@H](O)C[C@H](O)C[C@H](O)C[C@H](O)C[C@@H]1O (stereo not given in full) | inactive |
| Cc1nnc2n1-c1sc(Br)cc1C(c1ccccc1Cl)=NC2 | inactive |
| C[C@]12C=CC(=O)C=C1CC[C@@H]1[C@@H]2CC[C@]2(C)OC(=O)CC[C@@H]12 | inactive |
| CCON=O | inactive |
| CC1(C)S[C@@H]2[C@H](N)C(=O)N2[C@H]1C(=O)O | inactive |
| C[C@@H](Cc1ccccc1)NCCC(c1ccccc1)c1ccccc1 | inactive |
| CCC(=O)O[C@]1(c2ccccc2)CCN(C)C[C@H]1C | inactive |
| C[C@@H]1[C@@H]2Cc3ccc(O)cc3[C@@]1(C)CCN2CCc1ccccc1 | inactive |
| O=C(OCCN1CCCCC1)C(O)(c1ccccc1)c1ccccc1 | inactive |
| CN1CCCC(=C(c2cccs2)c2cccs2)C1 | inactive |
| C[N+]1(C)CCCCC1COC(=O)C(O)(c1ccccc1)c1ccccc1 (stereo not given) | inactive |
| CNC(C)C(O)c1ccc(O)cc1 (stereo not given) | inactive |
| Clc1ccc(C(Cn2ccnc2)OCc2csc3c(Cl)cccc23)c(Cl)c1 (stereo not given) | inactive |
| CCOC(=O)C(O)(c1ccc(Cl)cc1)c1ccc(Cl)cc1 | 17.6 µM (active) |
| COc1ccc2c3c1O[C@H]1[C@@H](O)C=C[C@H]4[C@@H](C2)NCC[C@@]341 | inactive |
| C#CC(C)(O)CC (stereo not given) | inactive |
| CCN(CC)/[N+]([O-])=N/O | inactive |
| CC[N+](C)(CC)CCOC(=O)C(O)(c1ccccc1)c1ccccc1 | inactive |
| CN=C1CN(O)C(c2ccccc2)=c2cc(Cl)ccc2=N1 | inactive |
| N#CC(C#N)=Cc1cc(O)c(O)c(O)c1 | inactive |
